Sampled rows, rich in hits. Any-hit rate of the full collection: about 0.43%.
GAA glycogen – qHTS Assay for Inhibitors and Activators of Human alpha-Glucosidase Cleavage of Glycogen | Potency, µM (series often up to 76.4 µM), for inactives: top-dose activity change, negative = inhibition, actives largely listed as inhibitors | AID 2100, 2009 | 300,000 tested, 0.38% active | recombinant GAA, glycogen substrate, Amplex Red glucose oxidase fluorescence | Lysosomal alpha-glucosidase (Homo sapiens), P10253;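 also: potency is read from the fitted curve at half-maximal effect; 0% = full enzyme reaction and -100% = no-enzyme basal signal; the screen sought inhibitors and activators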
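Natural-substrate format: glycogen cleavage by 4 nM human enzyme, glucose read by Amplex Red coupling (Ex 573, Em 610 nm). Normalized to enzyme and no-enzyme controls.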
N370S GC – qHTS Assay for Inhibitors and Activators of N370S glucocerebrosidase as a Potential Chaperone Treatment of Gaucher Disease; Lysosomal acid glucosylceramidase (Homo sapiens), P04062; N370S GC spleen homogenate, 4MU-glucoside fluorescence; Potency, µM (top dose mostly 59.4 µM), without a hit: at the top dose activity change, negative = inhibition, hits mostly inhibitors; 330,000 tested, 0.092% active; AID 2101, 2009;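 also: potency is read from the fitted curve at half-maximal effect; 0% = full enzyme activity and -100% = no enzyme basal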
GLA inh pH 4.5 – qHTS Assay for Inhibitors of Human alpha-Galactosidase at pH 4.5; Alpha-galactosidase A (Homo sapiens), P06280; purified enzyme, 4-MU-alpha-Gal fluorescence, pH 4.5; activity change, negative = inhibition, % at 105 µM; 230,000 tested, under 10 active; AID 1467, 2008;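 also: 0% = full activity with enzyme and -100% = basal without enzyme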
Target sequence (P06280 whole entry, looked up): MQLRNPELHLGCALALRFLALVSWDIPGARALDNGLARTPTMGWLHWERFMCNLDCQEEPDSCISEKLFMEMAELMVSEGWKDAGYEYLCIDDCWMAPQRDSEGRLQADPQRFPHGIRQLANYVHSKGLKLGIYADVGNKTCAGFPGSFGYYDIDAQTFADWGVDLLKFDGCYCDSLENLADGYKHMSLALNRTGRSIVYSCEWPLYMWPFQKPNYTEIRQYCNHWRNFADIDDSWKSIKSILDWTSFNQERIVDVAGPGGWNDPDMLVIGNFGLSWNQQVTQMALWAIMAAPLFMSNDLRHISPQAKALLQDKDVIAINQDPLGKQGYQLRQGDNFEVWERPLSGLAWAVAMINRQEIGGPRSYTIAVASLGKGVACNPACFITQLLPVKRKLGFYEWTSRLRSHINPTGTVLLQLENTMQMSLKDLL
GAA inh – qHTS Assay for Inhibitors of Human alpha-Glucosidase as a Potential Chaperone Treatment of Pompe Disease | Lysosomal alpha-glucosidase (Homo sapiens), P10253 | purified human GAA, 4-MU-alpha-glucoside fluorescence | Potency, µM (doses to about 76.9 µM), for the others: top-dose activity change, negative = inhibition, hits mostly inhibitors | 200,000 tested, 0.005% active;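 also: potency is read from the fitted curve at half-maximal effect; plate controls were uninhibited enzyme wells for no effect and no-enzyme background for full effect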
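Fluorogenic assay: 4 nM human alpha-glucosidase with 400 uM 4-methylumbelliferyl-alpha-D-pyranoside in 50 mM citrate/phosphate, 0.005% Tween-20, pH 5.0, 20 min at room temperature. Compounds tested up to 77 uM; AC50 from Hill fits.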
GLA spleen mod – qHTS Assay for Inhibitors and Activators of Human alpha-Galactosidase From Spleen Homogenate; Alpha-galactosidase A (Homo sapiens), P06280; human spleen homogenate, 4MU-alpha-Gal fluorescence, 40 min; Potency, µM (doses to about 80 µM), without a hit: at the highest dose activity change, negative = inhibition, actives largely listed as inhibitors; 240,000 tested, 0.008% active; AID 2107, 2009;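 also: potency is read from the fitted curve at half-maximal effect; 0% = enzyme with vehicle and -100% = no enzyme basal signal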
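Spleen homogenate 1 ug + cpd (titration) + 4-MU-alpha-D-galactopyranoside 1 mM; 37C 40 min; 50 mM citrate/phosphate pH 5.0, 0.01% Tween-20; stop pH 10; fluorescence 365/440; AC50 via Hill.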
GAA spleen mod – qHTS Assay for Inhibitors and Activators of Human alpha-Glucosidase From Spleen Homogenate. 240,000 tested, 0.006% active. AID 2112, 2009. Potency, µM (top dose mostly 79.9 µM), for the others: top-dose activity change, negative = inhibition, actives largely listed as inhibitors. human spleen homogenate, 4-MU-alpha-glucoside fluorescence;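 also: potency is read from the fitted curve at half-maximal effect; 0% = enzyme with vehicle and -100% = no enzyme basal signal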
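AC50 values come from Hill-equation fits of concentration-response data, normalized to no-enzyme and full-activity controls. Enzyme source: 1 ug human spleen homogenate; 1 mM fluorogenic 4-MU glucoside, pH 5.0 citrate buffer, 37 C, 40 min.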
* marks the source's active call; other numbers are inactive results; u = inconclusive; x = not tested or not shown; [ ] = another dose, or the depositor's remark. Calls follow the shape of the dose curve; as a rule, active = well fitted curve in the direction sought with a large enough effect; inconclusive = small, poorly fitted or top-dose-only effect, or another doubt; inactive = no such curve, though single readings can be large; an effect the other way counts as inactive or inconclusive.

SMILES	GAA glycogen	N370S GC	GLA inh pH 4.5	GAA inh	GLA spleen mod	GAA spleen mod
COc1ccc(O[C@H]2C=C[C@@H](c3ccccc3)O[C@H]2COC(=O)CC/C(C)=N\O[C@@H](C)c2cc(-c3c(C)cc(C)cc3C)no2)cc1	x	0.7%[12.8 µM]	x	x	6.7%[17.5 µM]	4.0%[17.4 µM]
COC(=O)c1[nH]c2ccc(C)cc2c1NS(=O)(=O)c1ccc(F)c(C)c1	17.8µM*	1.9%	-0.3	2.9%	11.4%	5.9%
CCCCC1CN2C(CCC(C)C2c2ccc(Br)cc2)C(=O)O1 (centres undefined)	x	25.1%[12.8 µM]	x	x	0.2%[17.5 µM]	-0.2%[17.4 µM]
O=C(N/N=C/c1ccncc1)c1cccc(N/N=C/c2ccncc2)c1	-3.1%	-14.4%	-5.3	0.0%	-9.1%	-2.3%
C=CCNC(=S)NN=C1CCCCCCC1	35.5µM*	-0.2%	-2.0	10.1%	4.4%	-7.4%
O=C(/C=C/C#Cc1cccc(NS(=O)(=O)c2ccccc2)c1)NO	x	-12.0%	x	x	8.1%	1.1%
CC(C)c1cc(NC(=O)C(C)(C)C)cc(C(C)C)c1O	31.6µM*	3.1%	-3.2	-9.6%	5.1%	-3.4%
COc1cc(O)ccc1-c1nc2cc(C)ccn2c1Nc1ccccc1C	12.6µM*	x	x	x	x	x
Cc1cccc(CCNC(=O)c2nc(-c3ccc(Cl)cc3)n3c2CCCCC3)c1	-11.9%[76.3 µM]	x	x	x	x	x
COC(=O)[C@H](CCSC)NC(=O)c1ccc(NC[C@@H](N)CS)cc1-c1ccccc1	x	-6.2%	x	x	-9.3%	-19.8%
CCCC(=O)c1cc(O)c(O)cc1O	x	0.4%	x	x	-18.8%	-6.6%
Cc1ccc(O)c(NC(=O)c2cccc(NC(=O)c3ccco3)c2)c1	12.6µM*	-19.4%	5.7	-6.4%	5.2%	1.2%
COC(=O)Nc1c(-c2ccccc2)nc2ccc(Cl)cn12	5.9%[76.3 µM]	-5.9%	x	x	x	x
COc1ccc(S(=O)(=O)Nc2cc(C)c(O)cc2C(C)C)cc1	u	2.8%	-2.7	-1.3%	-2.7%	-4.1%
Cn1ccc2cc(-c3ccc4ncnc(NCc5cccnc5)c4c3)ccc21	x	-19.3%	x	x	x	x
CCC(C(=O)N1CCN(c2ccccc2)CC1)n1nc(C)c2sc3ccccc3c2c1=O (centres undefined)	-0.8%[76.3 µM]	x	x	x	x	x
Cc1cccc(Nc2nc(-c3ccc(O)cc3O)cs2)n1	39.8µM*	-0.8%	x	x	x	x
CCOC(=O)/C(C#N)=C\c1cc(C)n(-c2ccccc2)c1C	3.3%	4.2%	-1.4	-15.0%	15.3%	-0.5%
COc1ccc(Cn2c(C)nnc2-c2cnn(C)c2N)cc1	-0.7%	5.1%	12.4	4.8%	28.2µM*	u
CC(C)N(Cc1ccccc1)C(=O)c1nc(-c2ccc(Cl)cc2)n2c1CCCCC2	-8.4%[76.3 µM]	x	x	x	x	x
O=C(NNC(=S)Nc1ccc(Br)cc1)c1cccnc1	50.1µM*	-5.1%	x	x	x	x
C/C(=C\C(=O)c1ccccc1)Nc1ccc(O)cc1	39.8µM*	-12.7%	-0.5	-7.2%	0.1%	-4.6%
O=C1C=C(NCc2ccccc2)c2ccccc2C1=O	9.6%	-20.1%	-2.4	2.0%	10.4%	11.3%
COc1ccc(C2=NN(S(C)(=O)=O)C(c3cn(-c4ccccc4)nc3-c3cccs3)C2)cc1 (centres undefined)	-7.0%[76.3 µM]	x	x	x	x	x
CCCCN(C)CCNC(=O)c1cc2c(=O)n(C)c3ccccc3c2n1C	-7.6%[76.3 µM]	x	x	x	x	x
SMILES	GAA glycogen	N370S GC	GLA inh pH 4.5	GAA inh	GLA spleen mod	GAA spleen mod
Cc1ccccc1N(C(=O)c1ccccn1)C(C(=O)NCc1ccccc1)c1ccncc1 (centres undefined)	-6.2%	-3.0%	x	x	x	x
CC(C)(Cc1ccc(O)cc1)NC(=O)CC(=O)N=Nc1c(O)[nH]c2cc(Br)ccc12	11.6%	11.2µM*	-1.3	-0.6%	-4.7%	1.5%
C/C=C/c1cc(CN2CCN(c3ccccc3)CC2)c(O)c(OC)c1	u	-8.4%	-11.0	6.0%	3.3%	1.2%
N=C1C=CC(=C(c2ccc(N)cc2)c2ccc(N)cc2)C=C1	x	3.55µM*	x	x	4.1%	8.0%
COc1ccc2cc1Oc1ccc(cc1)CC1c3cc(c(OC)cc3CCN1C)Oc1c(OC)c(OC)c(OC)c3c1C(C2)N(C)CC3 (centres undefined)	x	-10.0%	x	x	-8.2%	-8.1%
CC1(C)C([N+](=O)[O-])C(c2ccc(O)cc2)NC(c2ccc(O)cc2)C1[N+](=O)[O-] (centres undefined)	4.1%	8.91µM*	0.3	-1.5%	-9.5%	0.4%
Cc1ccc(N/C=C/C(=O)C(C)(C)C)c(O)c1	39.5µM*	4.1%	-5.1	0.5%	-2.2%	-5.7%
Cc1cc(C(=O)NNc2ccc(C(C)C)cc2)n(C(C)(C)C)n1	28.2µM*	-1.7%	-1.0	x	-4.0%	-5.9%
CC(C)c1ccc(O)c(N)c1	10µM*	-0.3%	-14.8	2.4%	4.5%	-7.5%
c1ccc(CCn2nnnc2C(c2cccnc2)N2CCN(c3ccccc3)CC2)cc1 (centres undefined)	3.0%	-5.0%	6.2	-4.1%	4.6%	-3.9%
Cc1ccccc1Nc1nc(NCc2ccco2)c2ccccc2n1	-1.7%	20µM*	1.9	-3.3%	-0.9%	-0.7%
CCC(=Nc1ccccc1OC)C1=C(O)CC(c2ccccc2)CC1=O (centres undefined)	-1.0%	-4.6%	-12.7	2.4%	-3.3%	1.2%
CCCCN(CCCC)CCCNC(=O)c1cc(-c2ccc(Cl)s2)nc2ccccc12	-5.0%[76.3 µM]	x	x	x	x	x
NCC(=O)N[C@@H](CCCN=C(N)N)C(=O)NCC(=O)N[C@@H](CCC(=O)O)C(=O)N[C@@H](CO)C(=O)O	x	-2.4%	x	x	-6.1%	3.5%

From PubChem BioAssay
